Assay results published in PubChem BioAssay (Tox21).
Unmarked numbers belong to inactive results. Activity calls are given as the source filed them. The call rests on the fitted dose curve; in most records, active means well fitted activation curve with a large enough effect in the repeat runs; inconclusive means weak or mixed curves; inactive means flat fitted curve, though single readings scatter.

molecular target: Androgen receptor (Homo sapiens) (UniProt P10275); assay: qHTS assay to identify small molecule agonists of the androgen receptor (AR) signaling pathway using the MDA cell line (AID 743040; further: nearly all actives have a fitted effect of over 20% in size); conditions: MDA-kb2 AR-luc cells, MMTV luciferase, 16 h; series mostly up to 70.3 µM; activity change: at the top concentration
Sequence (P10275 whole entry, looked up): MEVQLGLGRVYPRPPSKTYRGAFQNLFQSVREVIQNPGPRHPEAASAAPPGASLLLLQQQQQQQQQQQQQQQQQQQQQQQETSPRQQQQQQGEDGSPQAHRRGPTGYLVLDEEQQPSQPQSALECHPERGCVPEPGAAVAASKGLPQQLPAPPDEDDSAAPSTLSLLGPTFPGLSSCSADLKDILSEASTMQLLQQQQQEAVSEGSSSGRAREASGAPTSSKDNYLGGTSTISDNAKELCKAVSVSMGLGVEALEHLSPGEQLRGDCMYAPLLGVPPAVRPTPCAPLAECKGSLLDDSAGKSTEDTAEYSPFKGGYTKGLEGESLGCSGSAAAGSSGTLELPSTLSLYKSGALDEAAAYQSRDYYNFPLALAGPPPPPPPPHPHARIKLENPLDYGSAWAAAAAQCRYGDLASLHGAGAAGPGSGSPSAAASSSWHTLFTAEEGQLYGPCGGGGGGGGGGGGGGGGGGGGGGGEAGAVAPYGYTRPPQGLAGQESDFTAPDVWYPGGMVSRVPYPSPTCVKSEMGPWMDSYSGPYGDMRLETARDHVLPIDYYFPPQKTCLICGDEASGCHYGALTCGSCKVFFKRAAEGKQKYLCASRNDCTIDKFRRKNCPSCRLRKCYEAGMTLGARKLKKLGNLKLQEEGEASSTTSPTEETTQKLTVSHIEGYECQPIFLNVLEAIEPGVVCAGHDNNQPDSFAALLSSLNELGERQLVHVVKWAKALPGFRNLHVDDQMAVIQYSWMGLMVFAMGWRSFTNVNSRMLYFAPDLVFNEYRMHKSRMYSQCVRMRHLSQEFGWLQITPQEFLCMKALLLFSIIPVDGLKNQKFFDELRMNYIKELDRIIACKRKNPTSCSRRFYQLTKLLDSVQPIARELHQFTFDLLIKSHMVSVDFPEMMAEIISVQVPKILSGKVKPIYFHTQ
Text: National Center for Advancing Translational Sciences [NCATS]
NIH Chemical Genomics Center [NCGC]
U.S. Environmental Protection Agency [EPA]
National Institutes of Environmental Health Sciences [NIEHS]
National Toxicology Program [NTP]
U.S. Food and Drug Administration [FDA]
Androgen receptor (AR), a nuclear hormone receptor, plays a critical role in AR-dependent prostate cancer and other androgen related diseases. Endocrine disrupting chemicals (EDCs) and their interactions with steroid hormone receptors like AR may cause disruption of normal endocrine function as well as interfere with metabolic homeostasis, reproduction, developmental and behavioral functions. To identify the compounds that activate AR signaling, MDA-kb2 AR-luc cell line (from ATCC, deposited by Wilson et al.) was used to screen the Tox21 10K compound library. MDA-kb2 AR-luc cell line is human breast carcinoma cell line that was stably transfected with a luciferase reporter gene under control of the MMTV promoter containing response elements for both androgen receptor (AR) and glucocorticoid receptor (GR).
Tox21 Assay Protocol Summary:
MDA-kb2 AR-luc cells were dispensed at 3,000 cells/5 uL/well of culture medium into white wall/solid-bottom 1536-well plates using a Multidrop Combi (ThermoFisher Scientific, Waltham, MA) dispenser. After the assay plates were incubated at 37C and 0% CO2 for 5 h, 23 nL of compounds dissolved in DMSO, positive controls or DMSO only was transferred to the assay plate by a Pintool station (Kalypsys, San Diego, CA). The plates were incubated at 37C and 0% CO2 for 16 h. Then 4 uL of ONE-Glo reagent (Promega, Madison, WI) was added to each plate using a Bioraptr Flying Reagent Dispenser (FRD) workstation (Beckman Coulter, Indianapolis, IN, USA) and luminescence was quantified on a ViewLux (PerkinElmer, Shelton, CT) plate reader after 30 min incubation at room temperature.
On the % scale 0 is the no-effect control and ±100 the full control effect; potency means the concentration at half of the fitted maximal effect.

Row | SMILES | Potency | activity change
1 | CCCCc1ccc2nc(NC(=O)OC)[nH]c2c1 | 5.07 µM (active) | –
2 | CC1=C2[C@H](/C=C(\C)C(=O)O)CC[C@@H](C)[C@H]2CC1 | – | -2.91% [at 95 µM, active compounds read high]
3 | Cc1cc2nc(N)sc2cc1C | – | 15.3% [at 95 µM, active compounds read high]
4 | CN1CCN(C2=Nc3cc(F)ccc3Cc3ccccc32)CC1 | – | -5.08%
5 | CC(C)c1ccccc1 | – | 0.013% [at 95 µM, active compounds read high]
6 | Nc1cccc(S(=O)(=O)O)c1 | – | 0.954%
7 | N#Cc1ccc(C(c2ccc(C#N)cc2)n2cncn2)cc1 | inactive | –
8 | NCCCN1CCN(CCCN)CC1 | – | 0.921%
9 | OC[C@H]1O[C@@H](O[C@H]2[C@H](O)[C@@H](O)[C@H](O)O[C@@H]2CO)[C@H](O)[C@@H](O)[C@H]1O | – | 1.38%
10 | C[C@@H]1CN(c2c(F)c(F)c3c(=O)c(C(=O)O)cn(C4CC4)c3c2F)C[C@H](C)N1 | 26.6 µM (active) | –
11 | OCCN(CCO)CCN(CCO)CCO | – | 2.49%
12 | OCCN(CCO)c1ccccc1 | – | 0.439%
13 | COC(C)CCO (stereo not given) | – | -0.995%
14 | CCC(=O)c1ccc2c(c1)N(CCCN(C)C)c1ccccc1S2 | – | -12.8%
15 | COC(=O)C(C)O (stereo not given) | – | -3.01% [at 95 µM, active compounds read high]
16 | CC(C)CCCCCCc1ccc(OCCOCCO)cc1 | – | 0.413% [at 95 µM, active compounds read high]
17 | Cc1ccsc1C(=CCCN1CCC[C@@H](C(=O)O)C1)c1sccc1C | – | 7.79%
18 | CCCCCOc1ccc(C2SC(=O)NC2=O)cc1OCC (stereo not given) | – | 5.47%
19 | CC1(O)CSC(C)(O)CS1 (stereo not given) | – | -3.54%
20 | Cc1c(C(=O)NCCO)[n+](=O)c2ccccc2n1[O-] | – | 0.0486%
21 | CN(C)Cc1ccccc1 | inactive | –
22 | Cc1ncc(CO)c(CN)c1O | – | 0.774%
23 | C[C@@H](N)C(=O)O | – | -4.38%
24 | CC(=O)OC(C)OC(C)=O | – | -0.0499% [at 95 µM, active compounds read high]
25 | CC1=C(CC(=O)O)c2cc(F)ccc2/C1=C\c1ccc(S(C)(=O)=O)cc1 | – | 5.02%
26 | CC(C)(C)c1cccc(O)c1 | – | -0.0038%
27 | Cn1cnc2c(F)c(Nc3ccc(Br)cc3Cl)c(C(=O)NOCCO)cc21 | – | -7.34%
28 | Cc1nc(-c2ccccn2)ncc1C(=O)Nn1cc(C)c2cc(F)ccc21 | – | -5.15%
29 | O=C1CCN(c2ccccc2)N1 | – | 5.59% [at 95 µM, active compounds read high]
30 | Cc1cc(S(=O)(=O)O)c(N)cc1Cl | – | -2.03% [at 95 µM, active compounds read high]
